Assay outcomes as filed in PubChem.
Hits are enriched below; roughly 4.3% of the tested compounds scored in any of these assays.
Giardia kill: Small Molecules that selectively kill Giardia lamblia: qHTS; Giardia lamblia trophozoite viability; activity change, % at 7.66 µM, hits read low; 340,000 compounds, 0.15% hits; in the data active means activity change below about -80%; inconclusive means between about -30% and that limit;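 further: parasites exposed to compound for two days anaerobically before the ATP read; on the % scale 0 is the no-effect control and ±100 the full control effect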
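Giardia lamblia trophozoites (100 cells/well) were incubated with compounds for 48 h at 37 deg C under anaerobic conditions. Viability was read as ATP content by one-step luminescence after 15-30 min at room temperature.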
uPA surface inh: qHTS for Inhibitors of Cell Surface uPA Generation | cell surface uPA generation assay, qHTS | Potency, µM (series often up to 38.3 µM), without a hit: at the top dose activity change, negative = inhibition, actives largely listed as inhibitors | 330,000 compounds, 0.31% hits; active means well fitted inhibition curve with a large enough effect; inconclusive means small, poorly fitted or top-dose-only effect; inactive means no such curve, though single readings can be large or run the other way; tested in mouse RAW 264.7 cells; further: potency means the concentration at half of the fitted maximal effect; on the % scale 0 is the no-effect control and ±100 the full control effect; nearly all actives have a fitted effect of over 55% in size
SW480 rerep: A quantitative high throughput screen for small molecules that induce DNA re-replication in SW480 colon adenocarcinoma cells. SW480 DNA re-replication, Hoechst DNA content imaging, 48 h. 340,000 compounds, 1.8% hits. AID 624297, 2012. Potency, µM (titrated, usually from 46.1 µM), for inactives: at the top dose re-replication activation, usual class: activators; further: potency means the concentration at half of the fitted maximal effect; % of control where 0% means no effect; nearly all actives have a fitted effect of over 55% in size
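Compounds, transferred as 23 nL by pin tool, were incubated with cells for 48 hr; DNA content per nucleus was then quantified by Hoechst staining and fluorescence plate imaging.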
MCF10A rerep: A quantitative high throughput screen for small molecules that induce DNA re-replication in MCF 10a normal breast cells; MCF 10A DNA re-replication, Hoechst nuclear intensity, 48 h; Potency, µM (highest dose often 46.1 µM), inactives show top-dose activity, positive = re-replication, actives largely listed as activators; 350,000 compounds, 2.9% hits; further: potency means the concentration at half of the fitted maximal effect; % of control where 0% means no effect; nearly all actives have a fitted effect of over 50% in size
* = called active by the depositor; ! = not confirmed by another sample; [ ] = dose if it differs, or a comment. Unless noted, the call rests on the fitted dose curve; in most records, active means well fitted activation curve with a large enough effect; inconclusive means small, poorly fitted or top-dose-only effect; inactive means no such curve, though single readings can be large or run the other way.

How did NC(=N\N=CCc1ccccc1)/C(N)=N/N=CCc1ccccc1 do in these assays?
Giardia kill: 2; uPA surface inh: -3%; SW480 rerep: -7%; MCF10A rerep: -9%

How did CCCN(CC(=O)Nc1ccccc1OC)C(=O)c1cc(-c2cccs2)nn1-c1ccccc1 do in these assays?
Giardia kill: -14; uPA surface inh: 8%; SW480 rerep: inconclusive; MCF10A rerep: inconclusive

What do the screens show for `O=C(CCCCCn1c(=S)[nH]c2cc3c(cc2c1=O)OCO3)N1CCN(C(=O)c2ccco2)CC1`?
Giardia kill: -11; uPA surface inh: -2%; SW480 rerep: 1%; MCF10A rerep: -181%[0.0737 µM]

Results for COc1ccc(C(=O)NNC(=O)c2ccccn2)cc1 ?
Giardia kill: -14; uPA surface inh: 3.2µM*; SW480 rerep: 9%; MCF10A rerep: 3%

Results for O=C(CCC1CCCC1)Nc1cc(C(F)(F)F)ccc1N1CCOCC1 ?
Giardia kill: -15; uPA surface inh: 4%; SW480 rerep: 3.7µM*; MCF10A rerep: -8%

What do the screens show for `CCn1c(=N)n(CC(=O)c2ccc(OC)cc2)c2ccccc21`?
Giardia kill: -8; uPA surface inh: -11%; SW480 rerep: 8%; MCF10A rerep: 44%

Results for CC(C)CC(CSc1ccc(Br)cc1)N1CCN(CCc2ccccc2)CCC1=O (centres undefined) ?
Giardia kill: 0

What do the screens show for `COc1ccc(CN(C)CC(=O)Nc2sc3c(c2C#N)CCC3)cc1OC`?
Giardia kill: -18; uPA surface inh: inconclusive; SW480 rerep: 12µM*; MCF10A rerep: inconclusive

What do the screens show for `Cc1[nH][nH]c(=O)c1C(c1c(C)[nH][nH]c1=O)c1cn(Cc2ccccc2Cl)c2ccccc12`?
Giardia kill: 7; uPA surface inh: -12%; SW480 rerep: 16µM*; MCF10A rerep: 6.5µM*

How did CC(OC(=O)/C(C#N)=C/c1ccc(N(C)C)cc1)C(=O)N(C)Cc1ccccc1 (centres undefined) do in these assays?
Giardia kill: -16; uPA surface inh: 3%; SW480 rerep: inconclusive; MCF10A rerep: 16µM*

Results for Cc1ccc(CSc2nccc(-c3c(C)nc4ccccn34)n2)cc1 ?
Giardia kill: -27; uPA surface inh: inconclusive; SW480 rerep: inconclusive; MCF10A rerep: 3.7µM*

Results for O=C1c2ccccc2C(=O)N1Cc1cnc(N2CCN(c3ccccc3)CC2)s1 ?
Giardia kill: 10; uPA surface inh: -9%; SW480 rerep: 18µM*; MCF10A rerep: inconclusive

Results for O=C(NCCN1C(=O)S/C(=C\c2ccccc2F)C1=O)C1=COCCO1 ?
Giardia kill: -3; uPA surface inh: -11%; SW480 rerep: 4.1µM*; MCF10A rerep: 2.6µM*

Results for O=C(COC(=O)c1c2c(nc3ccccc13)CCCC2)Nc1ccc2c(c1)OCO2 ?
Giardia kill: 6; uPA surface inh: 6%; SW480 rerep: 1%; MCF10A rerep: 29%

How did COc1ccc(-c2cc(C(=O)OCC(=O)c3cccc([N+](=O)[O-])c3)c3cc(C)ccc3n2)cc1 do in these assays?
Giardia kill: 17; uPA surface inh: 1%; SW480 rerep: 0%; MCF10A rerep: 18µM*

Results for CCc1ccc(CN(Cc2cccnc2)C(=O)/C=C/c2ccc(OC)cc2)cc1 ?
Giardia kill: 20; uPA surface inh: 3%; SW480 rerep: 16%; MCF10A rerep: 18µM*

What do the screens show for `COc1cccc(NC(=O)COC(=O)C2=NN(c3ccccc3)C(=O)CC2)c1`?
Giardia kill: -18; uPA surface inh: 4%; SW480 rerep: -4%; MCF10A rerep: -3%

How did Cn1ncc([N+](=O)[O-])c1C(=O)Nc1ccc(C2CCCCC2)cc1 do in these assays?
Giardia kill: -8; uPA surface inh: -7%; SW480 rerep: 12µM*; MCF10A rerep: -3%

How did Cc1cn(C2CC3OCC(NC(=O)C(NC(=O)OC(C)(C)C)C(C)OCc4ccccc4)C3O2)c(=O)[nH]c1=O (centres undefined) do in these assays?
Giardia kill: 7

How did CC(C)NC(=S)N/N=C1\CCCCC1C1CCCCC1 (centres undefined) do in these assays?
Giardia kill: -15; uPA surface inh: 9%; SW480 rerep: inconclusive; MCF10A rerep: 18µM*

How did Cc1ccc(S(=O)(=O)N(C)C)cc1NC(=O)C(C)N(C)CCOc1ccc(Cl)cc1 (centres undefined) do in these assays?
Giardia kill: -1; uPA surface inh: -2%; SW480 rerep: inconclusive; MCF10A rerep: 18µM*

What do the screens show for `Cc1ccc(C(=O)N/C(=C\c2ccco2)C(=O)N2CCOCC2)cc1C`?
Giardia kill: -9; uPA surface inh: 0%; SW480 rerep: 2%; MCF10A rerep: 1%

Results for c1ccc(N2CCN(c3nc(NCc4ccco4)c4ccccc4n3)CC2)cc1 ?
Giardia kill: 10; uPA surface inh: -11%; SW480 rerep: inconclusive; MCF10A rerep: inconclusive

Results for COc1cc(/C=C(/C(=O)c2cccs2)c2nc3ccccc3[nH]2)ccc1O ?
Giardia kill: 12; SW480 rerep: 7.3µM*; MCF10A rerep: 4.1µM*

Results for CCCCCCc1cc2cc(S(=O)(=O)c3ccc(F)c(Cl)c3)c(=O)oc2cc1O ?
Giardia kill: -30; uPA surface inh: -9%; SW480 rerep: 2.6µM*; MCF10A rerep: inconclusive

Results for COc1cc(C(C[N+](=O)[O-])c2c(N)n(C)c(=O)n(C)c2=O)ccc1O (centres undefined) ?
Giardia kill: 4; uPA surface inh: -16%; SW480 rerep: inconclusive; MCF10A rerep: 18µM*

What do the screens show for `CCCCN(C)C(=O)Cn1cnc2sc(C)c(S(=O)(=O)N3CCN(c4ccccc4OC)CC3)c2c1=O`?
Giardia kill: 7; uPA surface inh: -1%; SW480 rerep: -2%; MCF10A rerep: 2%

Results for CNC(=O)COC(=O)c1ccccc1C(=O)c1ccc(Cl)c([N+](=O)[O-])c1 ?
Giardia kill: 5; uPA surface inh: inconclusive; SW480 rerep: 5.8µM*; MCF10A rerep: 5.8µM*

What do the screens show for `COc1cc2c(cc1OC)C(C)N(C(=O)c1c(-c3ccccc3)noc1C)CC2` (centres undefined)?
Giardia kill: -11; uPA surface inh: 6.3µM*; SW480 rerep: inconclusive; MCF10A rerep: 12µM*

Results for CC1=NNC(=O)/C1=C\c1cn(-c2ccccc2)nc1-c1ccc(Cl)cc1 ?
Giardia kill: 3; uPA surface inh: -11%; SW480 rerep: 12µM*; MCF10A rerep: 3.7µM*

Results for CCOc1cc(/C=N/NC(=O)c2cc(-c3cccc(OC)c3)nc3ccccc23)ccc1O ?
Giardia kill: -27; uPA surface inh: -20%; SW480 rerep: inconclusive; MCF10A rerep: 9%

How did CC(Oc1ccccc1)c1nnc(SCC(=O)NC2CC2)n1C (centres undefined) do in these assays?
Giardia kill: 11; uPA surface inh: 1%; SW480 rerep: -4%; MCF10A rerep: -16%
